# Assay results published in publication PMC7862700, “An all-to-all approach to the identification of sequence-specific readers for epigenetic DNA modifications on cytosine”.
# What was measured:
# Test in all cases: DAPPL (digital affinity profiling via proximity ligation, sequencing); 10 mM Tris-HCl pH 7.5, 50 mM NaCl, 1 mM DTT, 4% glycerol, room temperature, 30 min; GST-TFs on glutathione beads, 16-mer random dsDNA library, 0.1% formaldehyde crosslink after washing; high values mean tight binding
# FLI1 = target: T1, FLI1 (Homo sapiens, UniProt Q01543 1-452); conditions: protein: recombinant; tags: N-terminal GST; dsDNA, one strand shown
# T1 sequence: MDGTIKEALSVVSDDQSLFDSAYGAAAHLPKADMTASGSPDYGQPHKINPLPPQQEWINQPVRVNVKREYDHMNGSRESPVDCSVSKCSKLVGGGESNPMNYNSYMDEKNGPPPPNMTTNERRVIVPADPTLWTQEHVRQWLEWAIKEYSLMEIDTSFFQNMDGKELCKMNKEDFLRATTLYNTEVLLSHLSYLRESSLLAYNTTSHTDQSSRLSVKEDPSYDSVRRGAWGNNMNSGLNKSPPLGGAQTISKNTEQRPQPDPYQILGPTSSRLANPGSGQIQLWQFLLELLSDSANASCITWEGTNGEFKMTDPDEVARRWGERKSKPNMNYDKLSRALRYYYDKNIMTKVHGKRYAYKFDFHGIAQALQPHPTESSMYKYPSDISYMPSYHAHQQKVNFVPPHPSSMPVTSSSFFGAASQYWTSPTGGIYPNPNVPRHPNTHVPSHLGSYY
# Outline: (§1)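 Pools of DNA-barcoded human transcription factors, expressed in yeast as GST fusions on glutathione beads and combined with a tag-only sample, were incubated with 200 nmole of a 16-mer random double-stranded DNA library. Incubation took 30 min at room temperature in Tris/NaCl/DTT/glycerol buffer and was followed by washing, 0.1% formaldehyde crosslinking, proximity ligation (BsaI/T4 ligase, 1 h, 37 °C), PCR amplification and sequencing on an Illumina NextSeq500. Binding signal is the ratio of a hexamer's read frequency for a factor to its frequency for the tag-only sample.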
# ELK1 = target: T2, ELK1 (Homo sapiens, UniProt P19419 1-428); conditions: protein: recombinant; tags: N-terminal GST; dsDNA, one strand shown
# T2 sequence: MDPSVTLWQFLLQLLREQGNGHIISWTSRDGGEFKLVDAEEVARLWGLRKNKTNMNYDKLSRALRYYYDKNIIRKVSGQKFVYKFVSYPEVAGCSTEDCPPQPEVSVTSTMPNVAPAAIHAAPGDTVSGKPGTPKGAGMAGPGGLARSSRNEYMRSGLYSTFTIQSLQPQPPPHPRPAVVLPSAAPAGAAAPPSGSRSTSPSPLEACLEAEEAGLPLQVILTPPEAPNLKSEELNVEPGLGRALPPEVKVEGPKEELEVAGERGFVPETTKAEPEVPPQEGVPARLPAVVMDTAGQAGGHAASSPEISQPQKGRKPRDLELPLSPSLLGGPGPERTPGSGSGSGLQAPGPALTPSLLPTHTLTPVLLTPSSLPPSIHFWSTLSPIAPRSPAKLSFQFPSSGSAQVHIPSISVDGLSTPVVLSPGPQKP
# Outline: as §1
# GABPA = target: T3, GABPA (Homo sapiens, UniProt Q06546 1-454); conditions: protein: recombinant; tags: N-terminal GST; dsDNA, one strand shown
# T3 sequence: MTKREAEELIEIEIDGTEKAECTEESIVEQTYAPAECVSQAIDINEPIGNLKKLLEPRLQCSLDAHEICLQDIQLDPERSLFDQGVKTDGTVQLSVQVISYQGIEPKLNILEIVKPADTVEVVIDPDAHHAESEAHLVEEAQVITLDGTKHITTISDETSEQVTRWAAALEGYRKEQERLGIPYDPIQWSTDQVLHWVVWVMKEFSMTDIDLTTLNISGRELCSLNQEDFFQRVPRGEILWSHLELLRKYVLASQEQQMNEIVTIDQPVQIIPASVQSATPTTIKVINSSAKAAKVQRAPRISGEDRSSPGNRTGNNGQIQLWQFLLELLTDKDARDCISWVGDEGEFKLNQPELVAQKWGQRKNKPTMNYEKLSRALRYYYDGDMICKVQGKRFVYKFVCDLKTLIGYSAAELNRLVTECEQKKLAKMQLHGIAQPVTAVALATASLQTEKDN
# Outline: as §1
# ERG = target: T4, ERG (Homo sapiens, UniProt P11308 1-479); conditions: protein: recombinant; tags: N-terminal GST; dsDNA, one strand shown
# T4 sequence: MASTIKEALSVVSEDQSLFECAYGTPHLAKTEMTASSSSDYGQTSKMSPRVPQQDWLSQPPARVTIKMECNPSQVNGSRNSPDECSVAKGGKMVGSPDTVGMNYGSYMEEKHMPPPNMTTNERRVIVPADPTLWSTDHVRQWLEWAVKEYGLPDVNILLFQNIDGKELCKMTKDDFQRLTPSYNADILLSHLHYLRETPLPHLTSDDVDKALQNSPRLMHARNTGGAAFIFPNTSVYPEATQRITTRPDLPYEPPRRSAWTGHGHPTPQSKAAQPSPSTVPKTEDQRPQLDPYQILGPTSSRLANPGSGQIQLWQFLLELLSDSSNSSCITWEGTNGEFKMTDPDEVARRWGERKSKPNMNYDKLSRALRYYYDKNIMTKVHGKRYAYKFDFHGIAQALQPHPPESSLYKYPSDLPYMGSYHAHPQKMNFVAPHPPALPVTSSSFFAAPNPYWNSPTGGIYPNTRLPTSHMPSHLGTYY
# Outline: as §1
# ELF1 = ELF1 (Homo sapiens, UniProt P32519 1-619); conditions: protein: recombinant; tags: N-terminal GST; dsDNA, one strand shown
# Outline: as §1
# EHF = target: T5, EHF (Homo sapiens, UniProt Q9NZC4 1-300); conditions: protein: recombinant; tags: N-terminal GST; dsDNA, one strand shown
# T5 sequence: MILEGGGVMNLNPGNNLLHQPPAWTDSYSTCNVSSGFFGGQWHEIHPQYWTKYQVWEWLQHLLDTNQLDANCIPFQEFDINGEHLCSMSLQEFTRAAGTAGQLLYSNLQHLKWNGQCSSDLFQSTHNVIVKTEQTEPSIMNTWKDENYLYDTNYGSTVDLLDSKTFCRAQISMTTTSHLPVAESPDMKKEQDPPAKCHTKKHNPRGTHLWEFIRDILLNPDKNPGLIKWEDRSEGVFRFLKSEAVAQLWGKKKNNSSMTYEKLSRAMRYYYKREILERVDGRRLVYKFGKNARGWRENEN
# Outline: as §1
# SPI1 = SPI1 (Homo sapiens, UniProt P17947 1-270); conditions: protein: recombinant; tags: N-terminal GST; dsDNA, one strand shown
# Outline: as §1
# SPIB = SPIB (Homo sapiens, UniProt Q01892 1-262); conditions: protein: recombinant; tags: N-terminal GST; dsDNA, one strand shown
# Outline: as §1
# ELK3 = target: T6, ELK3 (Homo sapiens, UniProt P41970 1-407); conditions: protein: recombinant; tags: N-terminal GST; dsDNA, one strand shown
# T6 sequence: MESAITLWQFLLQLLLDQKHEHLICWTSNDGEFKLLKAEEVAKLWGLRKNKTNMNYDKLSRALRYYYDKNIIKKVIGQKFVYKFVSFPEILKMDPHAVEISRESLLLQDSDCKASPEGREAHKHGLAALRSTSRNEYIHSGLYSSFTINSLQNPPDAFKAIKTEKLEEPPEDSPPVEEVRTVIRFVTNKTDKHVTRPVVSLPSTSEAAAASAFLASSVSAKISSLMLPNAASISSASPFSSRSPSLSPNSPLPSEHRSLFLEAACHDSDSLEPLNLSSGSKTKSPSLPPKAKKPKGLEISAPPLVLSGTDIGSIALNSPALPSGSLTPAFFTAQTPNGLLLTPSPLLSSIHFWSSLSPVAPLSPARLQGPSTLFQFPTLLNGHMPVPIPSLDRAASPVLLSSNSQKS
# Outline: as §1
# FEV = target: T7, FEV (Homo sapiens, UniProt Q99581 1-238); conditions: protein: recombinant; tags: N-terminal GST; dsDNA, one strand shown
# T7 sequence: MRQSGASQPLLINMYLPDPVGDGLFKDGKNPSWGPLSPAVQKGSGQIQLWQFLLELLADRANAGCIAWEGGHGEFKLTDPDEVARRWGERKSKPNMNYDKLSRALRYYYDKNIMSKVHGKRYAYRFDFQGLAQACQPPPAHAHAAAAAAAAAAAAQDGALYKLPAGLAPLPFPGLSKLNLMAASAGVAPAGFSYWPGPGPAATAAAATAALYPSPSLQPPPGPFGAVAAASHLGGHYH
# Outline: as §1
# ETV5 = ETV5 (Homo sapiens, UniProt P41161 1-510); conditions: protein: recombinant; tags: N-terminal GST; dsDNA, one strand shown
# Outline: as §1
# HSF1 = HSF1 (Homo sapiens, UniProt Q00613 1-529); conditions: protein: recombinant; tags: N-terminal GST; chain copies: 3; dsDNA, one strand shown
# Outline: as §1
# SPIC = target: T8, SPIC (Homo sapiens, UniProt Q8N5J4 1-248); conditions: protein: recombinant; tags: N-terminal GST; dsDNA, one strand shown
# T8 sequence: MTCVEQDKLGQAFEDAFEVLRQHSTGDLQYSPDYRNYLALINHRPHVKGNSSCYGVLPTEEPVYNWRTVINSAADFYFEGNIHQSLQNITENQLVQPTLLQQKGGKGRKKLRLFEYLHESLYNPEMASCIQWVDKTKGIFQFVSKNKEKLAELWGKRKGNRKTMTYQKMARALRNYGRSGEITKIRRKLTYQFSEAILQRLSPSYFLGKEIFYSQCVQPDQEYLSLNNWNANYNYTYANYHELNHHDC
# Outline: as §1
# ELF4 = ELF4 (Homo sapiens, UniProt Q99607 1-663); conditions: protein: recombinant; tags: N-terminal GST; dsDNA, one strand shown
# Outline: as §1
# ELK4 = target: T9, ELK4 (Homo sapiens, UniProt P28324-2 1-405); conditions: protein: recombinant; tags: N-terminal GST; dsDNA, one strand shown
# T9 sequence: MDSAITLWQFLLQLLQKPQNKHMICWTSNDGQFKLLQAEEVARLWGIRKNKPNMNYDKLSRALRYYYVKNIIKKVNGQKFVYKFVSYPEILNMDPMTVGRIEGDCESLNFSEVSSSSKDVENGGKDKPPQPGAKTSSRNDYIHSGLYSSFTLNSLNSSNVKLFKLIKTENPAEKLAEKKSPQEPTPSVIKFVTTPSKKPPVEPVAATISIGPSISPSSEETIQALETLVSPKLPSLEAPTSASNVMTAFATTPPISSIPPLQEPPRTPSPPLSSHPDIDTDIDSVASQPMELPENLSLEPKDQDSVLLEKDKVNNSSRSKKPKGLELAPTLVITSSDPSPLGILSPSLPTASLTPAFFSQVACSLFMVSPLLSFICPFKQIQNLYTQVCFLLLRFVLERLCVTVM
# Outline: as §1
# ETV2 = target: T10, ETV2 (Homo sapiens, UniProt O00321 1-342); conditions: protein: recombinant; tags: N-terminal GST; dsDNA, one strand shown
# T10 sequence: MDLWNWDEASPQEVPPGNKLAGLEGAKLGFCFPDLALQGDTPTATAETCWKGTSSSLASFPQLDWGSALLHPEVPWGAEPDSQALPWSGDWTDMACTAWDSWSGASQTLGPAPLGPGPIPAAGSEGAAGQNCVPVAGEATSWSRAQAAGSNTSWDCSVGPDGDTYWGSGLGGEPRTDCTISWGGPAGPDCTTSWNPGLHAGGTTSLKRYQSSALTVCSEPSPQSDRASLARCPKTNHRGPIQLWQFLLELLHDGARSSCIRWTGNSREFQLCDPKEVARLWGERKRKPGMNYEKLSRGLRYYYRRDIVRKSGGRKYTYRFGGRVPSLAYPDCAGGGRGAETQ
# Outline: as §1
# ELF3 = target: T11, ELF3 (Homo sapiens, UniProt P78545 1-371); conditions: protein: recombinant; tags: N-terminal GST; dsDNA, one strand shown
# T11 sequence: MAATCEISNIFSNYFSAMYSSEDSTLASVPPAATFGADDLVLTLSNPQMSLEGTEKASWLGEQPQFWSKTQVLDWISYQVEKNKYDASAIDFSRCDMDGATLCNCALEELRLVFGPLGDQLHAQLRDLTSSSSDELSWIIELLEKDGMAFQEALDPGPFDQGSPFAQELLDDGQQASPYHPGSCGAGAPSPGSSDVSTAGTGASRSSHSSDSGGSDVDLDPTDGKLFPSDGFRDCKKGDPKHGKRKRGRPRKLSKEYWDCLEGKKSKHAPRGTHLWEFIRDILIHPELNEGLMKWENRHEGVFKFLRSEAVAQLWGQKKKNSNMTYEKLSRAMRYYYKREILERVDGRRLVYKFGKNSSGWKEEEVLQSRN
# Outline: as §1
# CRX = CRX (Homo sapiens, UniProt O43186 1-299); conditions: protein: recombinant; tags: N-terminal GST; dsDNA, one strand shown
# Outline: as §1
# ETV1 = ETV1 (Homo sapiens, UniProt P50549 1-477); conditions: protein: recombinant; tags: N-terminal GST; dsDNA, one strand shown
# Outline: as §1
# ELF4, sequence (Q99607 whole entry): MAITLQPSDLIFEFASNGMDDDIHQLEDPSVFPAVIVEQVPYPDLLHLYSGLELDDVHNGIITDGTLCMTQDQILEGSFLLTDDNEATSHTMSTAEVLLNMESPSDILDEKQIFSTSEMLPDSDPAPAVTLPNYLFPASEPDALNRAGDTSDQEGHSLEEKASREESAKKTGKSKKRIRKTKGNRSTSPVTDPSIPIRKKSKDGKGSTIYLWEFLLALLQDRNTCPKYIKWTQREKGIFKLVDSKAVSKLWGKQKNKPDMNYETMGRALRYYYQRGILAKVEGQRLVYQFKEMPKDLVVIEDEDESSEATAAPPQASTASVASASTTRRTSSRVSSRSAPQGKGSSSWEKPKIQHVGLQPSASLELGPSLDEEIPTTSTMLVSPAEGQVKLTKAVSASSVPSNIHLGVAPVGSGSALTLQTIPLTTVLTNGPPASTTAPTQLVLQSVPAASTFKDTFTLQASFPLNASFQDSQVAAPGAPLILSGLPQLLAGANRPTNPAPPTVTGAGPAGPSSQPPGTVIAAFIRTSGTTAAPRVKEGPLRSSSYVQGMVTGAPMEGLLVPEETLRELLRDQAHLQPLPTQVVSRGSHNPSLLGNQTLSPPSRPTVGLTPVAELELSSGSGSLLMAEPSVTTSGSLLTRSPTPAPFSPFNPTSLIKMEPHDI
# ETV5, sequence (P41161 whole entry): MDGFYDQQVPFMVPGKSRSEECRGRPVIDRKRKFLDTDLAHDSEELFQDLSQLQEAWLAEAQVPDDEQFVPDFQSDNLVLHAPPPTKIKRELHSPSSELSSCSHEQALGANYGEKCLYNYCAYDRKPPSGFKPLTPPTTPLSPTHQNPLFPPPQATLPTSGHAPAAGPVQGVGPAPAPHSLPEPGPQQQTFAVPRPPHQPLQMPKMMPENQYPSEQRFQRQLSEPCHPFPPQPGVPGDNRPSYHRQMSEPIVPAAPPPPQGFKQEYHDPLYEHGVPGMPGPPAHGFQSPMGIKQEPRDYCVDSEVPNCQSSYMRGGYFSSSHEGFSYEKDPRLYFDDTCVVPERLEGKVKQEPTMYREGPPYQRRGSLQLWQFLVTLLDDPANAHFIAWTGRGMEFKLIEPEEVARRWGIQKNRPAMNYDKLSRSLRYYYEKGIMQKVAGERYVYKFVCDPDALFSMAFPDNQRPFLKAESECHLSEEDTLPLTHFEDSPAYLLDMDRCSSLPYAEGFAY
# ETV1, sequence (P50549 whole entry): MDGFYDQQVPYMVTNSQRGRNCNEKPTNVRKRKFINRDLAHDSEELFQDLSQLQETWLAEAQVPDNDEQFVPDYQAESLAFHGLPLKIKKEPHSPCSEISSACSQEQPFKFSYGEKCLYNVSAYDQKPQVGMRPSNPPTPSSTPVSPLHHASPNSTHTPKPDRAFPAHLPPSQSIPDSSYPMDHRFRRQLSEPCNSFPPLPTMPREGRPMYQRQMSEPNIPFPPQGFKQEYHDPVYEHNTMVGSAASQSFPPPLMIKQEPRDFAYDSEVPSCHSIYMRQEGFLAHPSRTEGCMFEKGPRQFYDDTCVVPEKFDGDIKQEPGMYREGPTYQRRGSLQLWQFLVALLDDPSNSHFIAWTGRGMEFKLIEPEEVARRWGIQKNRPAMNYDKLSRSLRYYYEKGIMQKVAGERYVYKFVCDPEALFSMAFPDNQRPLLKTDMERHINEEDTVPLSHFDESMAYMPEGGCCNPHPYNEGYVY
# HSF1, sequence (Q00613 whole entry): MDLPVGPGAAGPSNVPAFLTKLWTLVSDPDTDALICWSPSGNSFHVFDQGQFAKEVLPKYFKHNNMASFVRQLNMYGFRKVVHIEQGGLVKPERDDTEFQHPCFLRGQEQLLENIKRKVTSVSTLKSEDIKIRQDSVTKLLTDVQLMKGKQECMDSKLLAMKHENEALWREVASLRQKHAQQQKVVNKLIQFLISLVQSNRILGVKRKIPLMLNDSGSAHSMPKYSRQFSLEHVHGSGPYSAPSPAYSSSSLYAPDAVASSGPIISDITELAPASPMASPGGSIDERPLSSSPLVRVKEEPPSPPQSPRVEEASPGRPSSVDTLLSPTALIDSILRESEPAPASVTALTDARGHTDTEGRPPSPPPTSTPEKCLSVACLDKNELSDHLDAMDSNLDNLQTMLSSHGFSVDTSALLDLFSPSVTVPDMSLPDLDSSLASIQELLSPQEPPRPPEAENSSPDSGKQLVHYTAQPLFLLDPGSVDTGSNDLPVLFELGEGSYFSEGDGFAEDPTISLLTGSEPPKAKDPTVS
# SPIB, sequence (Q01892 whole entry): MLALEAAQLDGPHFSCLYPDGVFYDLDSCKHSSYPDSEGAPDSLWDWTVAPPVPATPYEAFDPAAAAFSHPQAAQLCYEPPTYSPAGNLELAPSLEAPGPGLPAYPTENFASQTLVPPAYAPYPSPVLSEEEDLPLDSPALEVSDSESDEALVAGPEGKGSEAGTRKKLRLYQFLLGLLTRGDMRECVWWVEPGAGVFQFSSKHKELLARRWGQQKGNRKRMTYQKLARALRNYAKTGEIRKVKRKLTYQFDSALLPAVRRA
# ELF1, sequence (P32519 whole entry): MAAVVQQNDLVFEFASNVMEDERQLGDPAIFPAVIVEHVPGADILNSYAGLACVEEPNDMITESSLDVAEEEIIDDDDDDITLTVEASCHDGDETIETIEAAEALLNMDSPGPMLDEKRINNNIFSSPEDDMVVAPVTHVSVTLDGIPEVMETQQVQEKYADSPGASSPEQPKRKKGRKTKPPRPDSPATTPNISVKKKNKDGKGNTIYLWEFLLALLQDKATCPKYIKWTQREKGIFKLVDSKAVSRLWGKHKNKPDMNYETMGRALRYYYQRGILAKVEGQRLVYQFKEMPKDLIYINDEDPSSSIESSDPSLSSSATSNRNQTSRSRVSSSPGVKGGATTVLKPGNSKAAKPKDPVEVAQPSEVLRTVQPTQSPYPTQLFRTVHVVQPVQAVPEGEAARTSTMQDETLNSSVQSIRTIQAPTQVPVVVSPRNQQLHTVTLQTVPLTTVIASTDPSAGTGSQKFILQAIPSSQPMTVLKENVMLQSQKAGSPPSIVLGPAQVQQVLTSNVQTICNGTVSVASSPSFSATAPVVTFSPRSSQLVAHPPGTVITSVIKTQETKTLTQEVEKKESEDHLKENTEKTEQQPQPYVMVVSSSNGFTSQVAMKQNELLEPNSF
# CRX, sequence (O43186 whole entry): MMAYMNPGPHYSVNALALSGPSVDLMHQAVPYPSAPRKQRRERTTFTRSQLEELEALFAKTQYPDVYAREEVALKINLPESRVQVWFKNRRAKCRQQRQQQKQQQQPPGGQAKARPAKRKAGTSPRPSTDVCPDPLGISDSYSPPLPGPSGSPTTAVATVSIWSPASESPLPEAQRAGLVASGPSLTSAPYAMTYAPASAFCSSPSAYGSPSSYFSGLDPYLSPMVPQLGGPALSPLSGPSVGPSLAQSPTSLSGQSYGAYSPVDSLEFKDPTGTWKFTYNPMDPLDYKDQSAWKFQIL
sequence,measurement,setting,value
GCCTTA,binding signal,FLI1,"1.15 fold enrichment (6-mer frequency, TF over GST control)"
same,binding signal,ELK1,"1.21 fold enrichment (6-mer frequency, TF over GST control)"
same,binding signal,GABPA,"1.26 fold enrichment (6-mer frequency, TF over GST control)"
same,binding signal,ERG,"1.21 fold enrichment (6-mer frequency, TF over GST control)"
same,binding signal,ELF1,"1.17 fold enrichment (6-mer frequency, TF over GST control)"
same,binding signal,EHF,"1.11 fold enrichment (6-mer frequency, TF over GST control)"
same,binding signal,SPI1,"1.13 fold enrichment (6-mer frequency, TF over GST control)"
same,binding signal,SPIB,"1.27 fold enrichment (6-mer frequency, TF over GST control)"
same,binding signal,ELK3,"1.15 fold enrichment (6-mer frequency, TF over GST control)"
same,binding signal,FEV,"1.11 fold enrichment (6-mer frequency, TF over GST control)"
same,binding signal,ETV5,"1.13 fold enrichment (6-mer frequency, TF over GST control)"
same,binding signal,HSF1,"1.3 fold enrichment (6-mer frequency, TF over GST control)"
same,binding signal,SPIC,"1.07 fold enrichment (6-mer frequency, TF over GST control)"
same,binding signal,ELF4,"1.3 fold enrichment (6-mer frequency, TF over GST control)"
same,binding signal,ELK4,"1.1 fold enrichment (6-mer frequency, TF over GST control)"
same,binding signal,ETV2,"1.1 fold enrichment (6-mer frequency, TF over GST control)"
same,binding signal,ELF3,"1.24 fold enrichment (6-mer frequency, TF over GST control)"
same,binding signal,CRX,"1.64 fold enrichment (6-mer frequency, TF over GST control)"
same,binding signal,ETV1,"1.14 fold enrichment (6-mer frequency, TF over GST control)"
